Compound activity: PubChem BioAssay, National Center for Advancing Translational Sciences (NCATS)
The entries come from a sample that favours hits as a whole.
RECQ1 inh-1 – inhibitors of human RECQ1 DNA helicase | RECQ1 DNA unwinding, red fluorescence kinetic read | AID 2549 | P46063 | Potency, µM (doses to about 57.3 µM), most hits filed as inhibitors | hit rate 0.54% among 240,000; note: nearly all actives have a fitted effect of over 30% in size
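50 nM RECQ1T1 preincubated 15 min with compound in Tris pH 8.0 buffer with MgCl2, DTT, Tween-20 and 2.5 ug/ml poly(dI-dC); started with 200 nM TAMRA/BHQ-2 forked duplex and 2 mM ATP. Unwinding read as fluorescence (525/598 nm), two reads 2 h apart.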
APE1 inh – inhibitors of human APE1 endonuclease | P27695 | hit rate 0.35% among 350,000 | Potency, µM (highest dose often 65.8 µM), actives largely listed as inhibitors | recombinant APE1, TAMRA/BHQ-2 abasic DNA cleavage fluorescence; note: nearly all actives have a fitted effect of over 55% in size
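Incision of a quenched TAMRA/BHQ-2 THF abasic-site duplex (50 nM) by 0.75 nM APE1, after 15 min compound preincubation, measured as fluorescence increase over three 60 s reads. Values normalized to buffer, DMSO and NSC13755 control wells.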
BLM inh – inhibitors of human Bloom syndrome helicase BLM; recombinant BLM DNA unwinding, fluorescence dequenching; Potency, µM (doses to about 56.1 µM), hits mostly inhibitors; hit rate 0.2% among 350,000; AID 2528; note: nearly all actives have a fitted effect of over 35% in size
JMJD2E inh – blocks human JMJD2E demethylase activity | Potency, µM (titrated, usually from 57.1 µM), hits mostly inhibitors | B2RXH2 | JMJD2E catalytic domain, FDH-coupled NADH fluorescence (FDH is formaldehyde dehydrogenase) | hit rate 1.6% among 230,000; active = well fitted inhibition curve with a large enough effect, not every such curve was filed as active; inconclusive = small, poorly fitted or top-dose-only effect, or another doubt; inactive = no such curve, though single readings can be large or run the other way; note: nearly all actives have a fitted effect of over 50% in size
Target sequence (B2RXH2 1-337 limits assumed): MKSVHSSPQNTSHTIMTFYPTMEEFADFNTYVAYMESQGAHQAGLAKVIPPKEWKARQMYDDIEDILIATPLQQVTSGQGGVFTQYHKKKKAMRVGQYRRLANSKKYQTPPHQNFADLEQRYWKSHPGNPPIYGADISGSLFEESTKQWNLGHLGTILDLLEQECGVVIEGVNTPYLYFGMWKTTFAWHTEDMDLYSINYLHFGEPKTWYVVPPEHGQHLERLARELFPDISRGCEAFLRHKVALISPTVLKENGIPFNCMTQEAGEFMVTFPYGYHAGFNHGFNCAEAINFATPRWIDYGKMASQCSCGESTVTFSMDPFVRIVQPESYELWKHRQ
TDP1 inh – TDP1 (human) enzyme inhibition. recombinant TDP1, AlphaScreen DNA substrate cleavage. Potency, µM (highest dose often 130 µM), most hits filed as inhibitors. hit rate 0.28% among 350,000; note: nearly all actives have a fitted effect of over 40% in size
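Compounds were preincubated with Tdp1 (1 nM final) for 15 min at room temperature before substrate (15 nM final) started a 5 min reaction; beads (10 ug/ml final) were then added for 10 min before AlphaScreen detection.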
L3MBTL1 block – L3MBTL1 (human) inhibition. Q9Y468. AlphaScreen L3MBTL1–H3K9me1 peptide binding. Potency, µM (top dose mostly 57.1 µM), hits mostly inhibitors. hit rate 0.66% among 230,000. AID 485360; note: nearly all actives have a fitted effect of over 60% in size
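Read-out is AlphaScreen signal from streptavidin donor and nickel chelate acceptor beads (10 ug/mL final each) bridging L3MBTL1 (50 nM) and biotinylated K9-monomethylated H3(1-15) peptide (75 nM), after 30 min compound exposure at room temperature.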
RECQ1 inh conf – confirmation of human RECQ1 helicase inhibitors | shares compounds with RECQ1 inh-1 | RECQ1 helicase DNA unwinding, fluorescence | Potency, µM (doses to about 229 µM), hits mostly inhibitors | hit rate 28% among 610 | AID 2708; note: nearly all actives have a fitted effect of over 45% in size
ADP FP counter – displaces ADP in a fluorescence polarization counter-screen for RECQ1 hits; shares compounds with RECQ1 inh-1; ADP fluorescence polarization displacement counterscreen; Potency, µM (titrated, usually from 228 µM), hits mostly inhibitors; hit rate 27% among 530; note: nearly all actives have a fitted effect of over 45% in size
RECQ1 inh-2 – confirmation of human RECQ1 helicase inhibitors; shares compounds with RECQ1 inh-1; recombinant RECQ1 DNA unwinding, red fluorescence; Potency, µM (doses to about 119 µM), usual class: inhibitors; hit rate 15% among 1,100; note: nearly all actives have a fitted effect of over 50% in size
Each line names hits and unclear results; the compound was inactive in the other large screens (follow-up assays come after a bar, where shown); ! = not confirmed by another sample. Unless noted, calls come from the whole dose curve; as a rule, active = well fitted curve in the direction sought with a large enough effect; inconclusive = small, poorly fitted or top-dose-only effect, or another doubt; inactive = no such curve, though single readings can be large; an effect the other way counts as inactive or inconclusive.

[O-][Cl+]O	none (no result: BLM inh, JMJD2E inh, L3MBTL1 block)
Cc1ccc(-c2cc(-c3ccc(C)cc3)[n+](-c3ccc(C(=O)O)cc3)c(-c3ccc(C)cc3)c2)cc1	none (no result: RECQ1 inh-1, BLM inh, JMJD2E inh)
CCN(CC)C(=O)N[C@@H]1C=C2c3cccc4[nH]cc(c34)C[C@H]2N(C)C1	RECQ1 inh-1 inconclusive (no result: APE1 inh, JMJD2E inh, L3MBTL1 block) | RECQ1 inh conf inactive | ADP FP counter 22µM
O=C(O)CCn1cc(C=C2C(=O)NC(=O)NC2=O)c(-c2cc3ccccc3oc2=O)n1	JMJD2E inh inconclusive (no result: TDP1 inh) | RECQ1 inh conf inactive | ADP FP counter inactive
O=C(O)c1ccc(-c2ccc3cc(C45CC6CC(CC(C6)C4)C5)c(O)cc3c2)cc1	RECQ1 inh-1 20µM (no result: JMJD2E inh, L3MBTL1 block) | RECQ1 inh conf 100µM | ADP FP counter 112µM | RECQ1 inh-2 inconclusive
CC[C@H](C)[C@H](NC(=O)[C@H](CO)NC(=O)[C@H](CC(N)=O)NC(=O)[C@H](CC(C)C)NC(=O)[C@H](Cc1ccc(O)cc1)NC(=O)[C@H](CCCCN)NC(=O)[C@H](CCCCN)NC(=O)[C@@H](NC(=O)[C@H](C)NC(=O)[C@H](CCSC)NC(=O)[C@H](CCC(N)=O)NC(=O)[C@H](CCCCN)NC(=O)[C@H](CCCNC(=N)N)NC(=O)[C@H](CC(C)C)NC(=O)[C@H](CCCNC(=N)N)NC(=O)[C@@H](NC(=O)[C@H](Cc1ccc(O)cc1)NC(=O)[C@H](CC(N)=O)NC(=O)[C@H](CC(=O)O)NC(=O)[C@@H](NC(=O)[C@H](Cc1ccccc1)NC(=O)[C@@H](NC(=O)[C@H](C)NC(=O)[C@H](CC(=O)O)NC(=O)[C@H](CO)NC(=O)[C@@H](N)Cc1cnc[nH]1)C(C)C)[C@@H](C)O)[C@@H](C)O)C(C)C)C(=O)N[C@@H](CC(C)C)C(=O)N[C@@H](CC(N)=O)C(N)=O	none (no result: JMJD2E inh, L3MBTL1 block)
CCC(C=C[C@@H]1OC(=O)C=C[C@H]1C)=C[C@H](C)CC=CC(C)=C[C@@H](C)C(=O)[C@@H](C)[C@H](O)[C@@H](C)CC(C)=CC(=O)O	RECQ1 inh-1 inconclusive, APE1 inh inconclusive, BLM inh inconclusive, TDP1 inh 1.3µM (no result: JMJD2E inh, L3MBTL1 block) | RECQ1 inh-2 1.3µM
CC(=O)OC[C@H](N)C(=O)c1ccccc1	none (no result: JMJD2E inh, L3MBTL1 block)
c1c[nH]cn1	none (no result: BLM inh, JMJD2E inh, L3MBTL1 block)
CC[C@@H](CO)NC(=O)[C@@H]1C=C2c3cccc4[nH]cc(c34)C[C@H]2N(C)C1	RECQ1 inh-1 35µM, APE1 inh inconclusive (no result: JMJD2E inh, L3MBTL1 block) | RECQ1 inh conf inactive | ADP FP counter 112µM
CC[N+](=O)[O-]	none (no result: BLM inh, JMJD2E inh, L3MBTL1 block)
CCC(CO)NC(=O)C1C=C2c3cccc4[nH]cc(c34)CC2N(C)C1 (stereo not given)	JMJD2E inh inconclusive
Cc1[nH]cnc1CCN	none (no result: L3MBTL1 block)
CN(C(=O)Cc1ccc(Cl)c(Cl)c1)[C@H](CN1CCCC1)c1cccc(N=C=S)c1	RECQ1 inh-1 inconclusive (no result: L3MBTL1 block)
CC1COC2=C1C(=O)C(=O)c1c2ccc2c1CCCC2(C)C (stereo not given)	RECQ1 inh-1 13µM!, APE1 inh inconclusive, BLM inh inconclusive, JMJD2E inh inconclusive (no result: L3MBTL1 block) | RECQ1 inh conf 100µM | ADP FP counter 28µM
O=C1C(=O)c2ccccc2-c2ccccc21	RECQ1 inh-1 inconclusive, APE1 inh inconclusive, BLM inh 20µM, JMJD2E inh inconclusive (no result: L3MBTL1 block) | RECQ1 inh-2 10µM
CCOC(=O)c1ccc(N=Cc2c(O)n(-c3ccccc3F)c(=S)[nH]c2=O)cc1	RECQ1 inh-1 32µM | RECQ1 inh-2 inactive
COC(=O)COc1ccc(C[C@@H](C)NC[C@H](O)c2cccc(Cl)c2)cc1	none (no result: JMJD2E inh, L3MBTL1 block)
